Among all 68,000 compounds or so, about 2,700 (4%) showed an effect of 50% or more. The sample as a whole holds a higher share of strong results than the screen did.
What follows are compounds tested on Plasmodium berghei (assay: Screen against P. berghei liver stage (PbLuc), transformed with Luciferase, at 2uM). Details: tested at 2 uM.
Format: functional, HepG2

Point of comparison: `CCN1CCC(CC(=O)NCC(O)c2cccc(OC)c2)CC1` (stereo not given), INHIBITION 50.32%. Against it:
- Cn1ccnc1CN1CC[C@H](O)[C@@H](n2ccc(=O)[nH]c2=O)CC1 — lower, 31.14%
- CCN1CC2(CC1=O)CN(Cc1ccco1)CCN(C(=O)C(C)C)C2 (stereo not given) — lower, -47.39%
- O=C(NCCOCCO)c1cccnc1Oc1ccc(Cl)cc1 — lower, 21.75%
- c1ccc2oc(N3CCn4c(nnc4C4CC4)C3)nc2c1 — lower, -45.42%
- Cn1ccnc1-c1ccc(NCc2cn3c(n2)SCC3)nn1 — lower, -75.92%
- Cc1ccc(C(=O)NCCCNS(C)(=O)=O)cc1-n1cccc1 — higher, 54.49%
- Cc1ccc(C(=O)NCCCN(C)S(C)(=O)=O)cc1-n1cccc1 — lower, -5.68%
- CS(=O)(=O)NCCCNC(=O)c1cccc(-n2cccc2)c1 — lower, 30.31%
- CNC(=O)Cn1nc(C(C)C)c2cnn(C(C)(C)C)c2c1=O — lower, -30.6%
- CCN1CCC(CC(=O)NCCc2nc(C)cc(C)n2)CC1 — lower, 3.4%
- O=C(CC(F)(F)F)NCC(O)c1ccc2ccccc2c1 (stereo not given) — lower, 23.81%
- CCN1CCC(CC(=O)NCc2nc(C)cc(C)n2)CC1 — lower, -28.09%
- O=C(CNC(=O)C1CCCC1)NCC(O)c1ccc2ccccc2c1 (stereo not given) — lower, 9.78%
- COc1cccc(C(O)CNC(=O)CC2CCCCC2)c1 (stereo not given) — higher, 51.96%
- COc1cccc(S(=O)(=O)NC(=O)CC2CCCC2)c1 — lower, 14.02%
- CCN1CCC(CC(=O)NCC(O)c2ccc3ccccc3c2)CC1 (stereo not given) — higher, 52.08%
- CC(C)Oc1cccc(C(O)CNC(=O)CCc2ccncc2)c1 (stereo not given) — lower, -32.28%
- O=C(C1CCOCC1)N1C[C@@H]2[C@@H](C1)OCC(=O)N2Cc1ccncc1 — lower, -25.8%
- CC(Nc1ncnc2c1CCNC2)c1ccc2c(c1)CCCC2 (stereo not given) — lower, 48.21%
- Cn1ncc2c1CN(C(=O)Cc1ccccn1)CC2COCC1CC1 (stereo not given) — lower, -4.69%
- O=C(C1CCC1)N1CCN(Cc2ccc(F)cc2)[C@H]2CS(=O)(=O)C[C@H]21 — lower, 5.17%
- Cc1ncc2c(n1)CN(CC(=O)Nc1ccncc1)CC2 — lower, -63.75%
- Cc1ncc2c(n1)CN(CC(=O)Nc1cc(C)on1)CC2 — lower, 31.57%
- Cc1ncc2c(n1)CN(CC(=O)Nc1c(C)nn(C)c1C)CC2 — higher, 64.16%
- Cc1cc(NC(=O)CN2CCc3cnc(C)nc3C2)on1 — lower, 42.11%
- Cc1ncc2c(n1)CN(CC(=O)Nc1cccnc1)CC2 — higher, 51.94%
- CCc1ncc2c(n1)CN(CC(=O)Nc1cccnc1)CC2 — lower, -28.98%
- Cc1cc(C(=O)N2CCC3(CCNCC3)CC2)c2cccc(C)c2n1 — lower, -26.08%
- COc1ccccc1CNC(Cc1cccs1)c1nc(C)c(C)s1 (stereo not given) — lower, 46.15%
- Cc1nc(C)n(C2CCCN(C(=O)c3ccc(OC(C)C)nc3)C2)n1 (stereo not given) — lower, 3.33%
- CCN(CCN(C)C)c1nc(CCN)nc2sc(C)c(C)c12 — lower, -6.77%
- Cn1ncc2c1NC(=O)CC2c1ccc(O)cc1 (stereo not given) — lower, 16.01%
- Cc1cc(C)n(CC2CCCN2C(=O)Cc2c(C)noc2C)n1 (stereo not given) — higher, 51.19%
- Cc1cc(C)n(CC2CCCN2C(=O)c2cccc3c2OCCO3)n1 (stereo not given) — higher, 50.75%
- CN(C)c1ncccc1C(=O)N1CCCC1Cn1cccn1 (stereo not given) — lower, 7.13%
- Cc1cc(C)n(CC2CCCN2C(=O)Cc2c(C)nn(C)c2C)n1 (stereo not given) — lower, -15.05%
- Cc1cc(C)n(CC2CCCN2C(=O)c2c(C)noc2C)n1 (stereo not given) — lower, -27.28%
- COCCN1CCCC1Cn1nc(C)cc1C (stereo not given) — lower, 17.98%
- Cc1cc(C)n(CC2CCCN2C(=O)c2ccc3c(c2)OCCO3)n1 (stereo not given) — lower, 4.07%
- Cc1cnn(CC2CCCCN2C(=O)c2cccnc2N(C)C)c1 (stereo not given) — higher, 70.27%
- COCCOc1ncccc1C(=O)N1CCCC1Cn1cc(C)cn1 (stereo not given) — lower, -17.31%
- Cc1cc(C)n(CC2CCCN2C(=O)c2cccc3c2OCO3)n1 (stereo not given) — lower, -72.55%
- Cc1cc(C)n(CC2CCCN2CCS(C)(=O)=O)n1 (stereo not given) — lower, -6.16%
- CCCN1CCCC1Cn1nc(C)cc1C (stereo not given) — higher, 60.23%
- COc1ccc(CN2CCO[C@H]3[C@H](OCc4ccncc4)CC[C@@H]32)cc1 — lower, -3.18%
- Cc1nn(C2CCCCC2)c2nc(C(C)(C)CN3CCOCC3)[nH]c12 — lower, 48.54%
- Cc1cccnc1CN1CCN(C(=O)CCn2ccc(=O)[nH]c2=O)CC1 — lower, 35.88%
- Cc1cccc(Cc2cc(C)nc(C3CCCNC3)c2)c1 (stereo not given) — lower, -27.54%
- CCOCC(=O)NCCC(O)c1ccoc1 (stereo not given) — lower, 1.3%
- O=C(NCCNc1ncccn1)C1CC(=O)N(Cc2ccccn2)C1 (stereo not given) — lower, 35.65%
- Nc1cc(N2CCCC2c2cnccn2)ncn1 (stereo not given) — lower, 30.38%
- Cc1cc(C)n(CC2CCCN2C(=O)c2c[nH]c3ncccc23)n1 (stereo not given) — lower, -1.56%
- Cc1cnn(CC2CCCN2C(=O)c2ccccc2-n2cccn2)c1 (stereo not given) — higher, 76.38%
- Cc1cnn(CC2CCCCN2C(=O)c2ccccc2-n2cccn2)c1 (stereo not given) — lower, 37.68%
- Cc1cc(C)n(CC2CCCN2C(=O)c2cccnc2N(C)C)n1 (stereo not given) — higher, 56.02%
- Cc1cnn(CC2CCCN2C(=O)c2ccccc2-n2cnnn2)c1 (stereo not given) — lower, 21.39%
- CCOc1ncccc1C(=O)N1CCCC1Cn1nc(C)cc1C (stereo not given) — lower, 11.95%
- CCc1c(C(=O)N2CCC3(CCCN(CCO)C3=O)C2)csc1C (stereo not given) — lower, 40.64%
- CCCC(=O)N1CCN(CCN(C)C)c2nc(C)ccc2C1 — lower, 19.51%
- Cn1ccnc1SCC(=O)NCCC1CCCO1 (stereo not given) — lower, -38.4%
- O=C(c1ccon1)N1CCCCC1c1nc2cc(F)ccc2[nH]1 (stereo not given) — lower, 14.79%
- COCCC1CN(Cc2cn(CCC(N)=O)c3ccccc23)CCO1 (stereo not given) — lower, 26.22%
- Cc1nnc(CN2CCC(Oc3ccc(F)cc3)CC2)o1 — lower, -4.89%
- C/N=C1\c2cc3cc(OC)ccc3n2CCN1Cc1ccccc1 — lower, -2.66%
- c1cn2c(n1)CN(C1CCOCC1)CC(CN1CCCC1)C2 (stereo not given) — lower, 29.95%
- OCC1(O)CCN(Cc2noc(-c3ccccc3)n2)CC1 — lower, 26.3%
- COc1cccc(CN2CCCC3(CCN(C(=O)[C@H]4CCCO4)C3)C2)c1 (stereo not given in full) — lower, 21.89%
- COc1cccc(CN2CCCC3(CCN(C(=O)N4CCCC4)C3)C2)c1 (stereo not given) — lower, 50.17%
- COc1cccc(CN2CCCC3(CCN(C(=O)c4ccco4)C3)C2)c1 (stereo not given) — lower, 8.37%
